Results filed as inconclusive are left out. A number with no mark means an inactive call. Calls of active or inactive are those of the source. Calls follow the shape of the dose curve; as a rule, active = well fitted inhibition curve with a large enough effect; inconclusive = small, poorly fitted or top-dose-only effect; inactive = flat fitted curve, though single readings scatter.
These compounds were tested on CRL-7250 (assay: Cytotoxic Profiling of Annotated Libraries Using Quantitative High-Throughput Screening (AID 1296008; also: nearly all actives have a fitted effect of over 60% in size)). Settings: Five cell lines viability, CellTiter-Glo ATP luminescence, 48-72 h; max response: active compounds read low.
In short: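 Compounds were pin-transferred onto cells and incubated 48 or 72 hr at 37 degree Celsius, 95% humidity. CellTiter-Glo was added, plates sat 10 min at room temperature, then ATP-coupled luminescence was imaged as the viability read-out.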
% is scaled to controls: 0 for no effect and ±100 for the full control effect; potency is read from the fitted curve at half-maximal effect.

Compound | max response [%] | Potency | outcome
CC(C)(O)c1ccn2c(-c3ccc(F)c(-c4ccc(F)cc4C#N)c3)cnc2c1F | -19.9 | – | –
CC(C)C[C@@H](C(=O)N[C@@H](Cc1ccc(OCc2ccccc2)cc1)C(=O)NC(C)(C)C)N(C)Cc1ccc(C(C)(C)C)cc1 | -7.62 | – | –
COc1cccc(NCCC2(c3ccccc3)CC(C)(C)OC(C)(C)C2)c1 | -3.59 | – | –
CNc1cccc(CCOc2ccc3c(c2)CN(CC(F)(F)F)C(=O)[C@H](CC(=O)O)C3)n1 | – | 0.082 µM (active) | –
CC(C)=CCC[C@](C)(O[C@@H]1O[C@H](CO[C@@H]2OC[C@@H](O)[C@H](O)[C@H]2O)[C@@H](O)[C@H](O)[C@H]1O)[C@H]1CC[C@]2(C)[C@@H]1[C@H](O)C[C@@H]1[C@@]3(C)CC[C@H](O[C@@H]4O[C@H](CO)[C@@H](O)[C@H](O)[C@H]4O)C(C)(C)[C@@H]3CC[C@]12C | -26.7 | – | –
COc1ccccc1OCCNCC(O)CCOc1cccc2[nH]c3ccccc3c12 (stereo unspecified) | – | – | inactive
Cc1c(C(=O)Nc2ccc(N3CCC(N4CCOCC4)CC3)c(C#N)c2)cnn1-c1ccc(Cl)cc1 | – | 1.16 µM (active) | –
COC(=O)CC(O)CC(O)/C=C/c1c(C)ccc2c1C(OC(C)=O)CC(C)C2 (stereo unspecified) | – | 4.04 µM (active) | –
Cc1cc(C(=O)Cn2cc(C#N)ccc2=O)c(C)n1Cc1ccccc1 | -5.73 | – | –
CC(C)=CCC/C(C)=C/COCC1OC(n2ccc(=O)[nH]c2=O)C(O)C1O (stereo unspecified) | -3.59 | – | –
CCC(C)C(=O)O[C@H]1[C@H](O)[C@@]2(COC(C)=O)C(CC1(C)C)C1=CCC3[C@@]4(C)CC[C@H](O[C@@H]5O[C@H](C(=O)O)[C@@H](O)[C@H](O)[C@H]5O)[C@@](C)(CO)C4CC[C@@]3(C)[C@]1(C)C[C@@H]2O (stereo partly specified) | 4.21 | – | –

— PubChem BioAssay (NCATS)
